Screening data deposited in PubChem by National Center for Advancing Translational Sciences (NCATS).
Abeta yeast res – restores growth of yeast expressing A-beta42 peptide. yeast expressing A-beta42, growth rescue, OD600, 48 h; response scale: 0% DMSO, 100% iron-clioquinol control. hit rate 0.063% among 410,000. Potency, µM (doses to about 46.1 µM), most hits filed as activators. AID 1347071; note: nearly all actives have a fitted effect of over 55% in size
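Yeast A-beta toxicity model in growth medium with pinned compounds, 48 h at 30 C; growth read as absorbance at 600 nm. Normalized to FeCl3/clioquinol equimolar mix (positive) and DMSO (negative).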
FUS yeast rescue – suppressors of FUS proteinopathy in yeast; S. cerevisiae FUS-expressing, growth rescue, OD600, 24 h; Potency, µM (series often up to 76.6 µM), usual class: activators; hit rate 0.24% among 390,000; AID 1347120;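 note: plate controls were DMSO vehicle for no effect and reference control for full effect; nearly all actives have a fitted effect of over 55% in size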
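Steps: raffinose overnight preculture; dilution to OD 0.005 in 2% galactose minimal medium; compound addition (concentration series); 24hr at 30C, 99% humidity; absorbance read at 600 nm.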
aSyn yeast inh – alpha-synuclein toxicity inhibition in yeast; Yeast expressing alpha-synuclein, growth rescue, BacTiter-Glo, 24 h; Potency, µM (titrated, usually from 46.1 µM), for the others: top-dose growth rescue (activation), actives largely listed as activators; hit rate 0.14% among 370,000; AID 652106; note: % of control where 0% means no effect; nearly all actives have a fitted effect of over 65% in size
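Galactose-induced alpha-syn yeast (OD600=0.02, raffinose-pregrown) + pinned cpd, 24 hr, 30 deg C; growth by BacTiter-Glo luminescence. Growth restoration scores as activation.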
MmCpn inh – M. maripaludis TRiC chaperonin inhibition; purified Mm-Cpn ATPase, ADP Transcreener TR-FRET; hit rate 0.031% among 330,000; Potency, µM (titrated, usually from 76.9 µM), for inactives: at the highest dose activity, negative = inhibition, most hits filed as inhibitors; note: % is set by controls: 0 for no effect and ±100 for the full control effect; nearly all actives have a fitted effect of over 80% in size
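Purified archaeal Mm-CPN (25nM final) preincubated 10 min at 37degC with compound, then 10uM ATP for 30 min at 37degC; ADP measured by HTRF Transcreener TR-FRET; buffer 30 mM TRIS pH 7.4, 100mM KCl, 5mM MgCl2, 1mM DTT.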
TDP43 rescue – rescues yeast growth from TDP-43 toxicity; TDP-43 expressing yeast growth rescue, BacTiter-Glo, 24 h; hit rate 1.8% among 410,000; Potency, µM (titrated, usually from 46.1 µM), for the others: top-dose growth rescue (activation), actives largely listed as activators; note: % of control where 0% means no effect; nearly all actives have a fitted effect of over 50% in size
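In this qHTS, compounds that restore growth of yeast expressing TDP-43 appear as activators. Cells (OD600=0.02, galactose medium, raffinose-pregrown) are incubated with compound 24 hr at 30 deg C and growth is quantified by BacTiter-Glo.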
ClpP mod – qHTS Assay for Activators of ClpP; ATP-dependent Clp protease proteolytic subunit (Bacillus subtilis (strain 168)), P80244; purified B. subtilis ClpP, FRET peptide cleavage, 20 min; Potency, µM (top dose mostly 57.5 µM), inactives show at the top dose activity change, negative = active; hit rate 1.9% among 340,000; active = well fitted falling curve with a large enough effect; inconclusive = small, poorly fitted or top-dose-only effect; inactive = no such curve, though single readings can be large or run the other way; note: the source files actives as falling curves though it sought activators and does not explain the sign; nearly all actives have a fitted effect of over 65% in size
Target sequence (P80244 whole entry, looked up): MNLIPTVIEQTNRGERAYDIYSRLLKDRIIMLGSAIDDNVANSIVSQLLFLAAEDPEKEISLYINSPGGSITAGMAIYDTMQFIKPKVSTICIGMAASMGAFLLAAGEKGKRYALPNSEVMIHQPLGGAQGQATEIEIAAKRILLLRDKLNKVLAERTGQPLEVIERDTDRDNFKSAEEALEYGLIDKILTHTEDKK
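ClpP 10 microg/mL final, pH 8 Tris/KCl buffer with BSA, glycerol, Tween-20; compound pinned in; FRET-FV substrate; RT 20 min; Ex320/Em430; ΔFRET vs ADEP 5.8 microM, DMSO, no enzyme.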
* marks the source's active call; other numbers are inactive results; [ ] = another dose, or the depositor's remark. Only some compounds are listed: those with a hit (about 3.6% of all), similar ones and a draw of the others. Unless noted, calls come from the whole dose curve; as a rule, active = well fitted curve in the direction sought with a large enough effect; inconclusive = small, poorly fitted or top-dose-only effect, or another doubt; inactive = no such curve, though single readings can be large; an effect the other way counts as inactive or inconclusive. Potency is the fitted concentration of half-maximal effect.

What do the screens show for `Cc1ccccc1NS(=O)(=O)c1ccc2[nH]cc(C(=O)NCCc3ccccc3)c(=O)c2c1`?
Abeta yeast res: inactive; FUS yeast rescue: inactive; MmCpn inh: 0.7%; TDP43 rescue: 26.7%; ClpP mod: -22.1%

Results for Cc1ccc(NC(=O)Cn2c(=O)n(CC(=O)NCCc3ccccc3)c(=O)c3ccccc32)cc1C ?
Abeta yeast res: inactive; FUS yeast rescue: inactive; TDP43 rescue: -2.1%; ClpP mod: -10.4%

Results for COc1ccc(Cl)cc1NC(=S)NCCc1ccc(S(N)(=O)=O)cc1 ?
Abeta yeast res: inactive; FUS yeast rescue: inactive; aSyn yeast inh: -4.8%; MmCpn inh: -0.4%; TDP43 rescue: -5.3%[9.22 µM]

Results for COC(=O)c1ccc(NC(=S)NCCc2cccc(C)c2)cc1 ?
Abeta yeast res: inactive; FUS yeast rescue: inactive; aSyn yeast inh: -6.6%; MmCpn inh: -3.6%; TDP43 rescue: 8.91µM*; ClpP mod: -0.4%

Results for Cc1ccc(-c2nnn(CC(=O)Nc3ccccc3-c3ccccc3)n2)c(-n2cnnn2)c1 ?
Abeta yeast res: inactive; FUS yeast rescue: inactive; aSyn yeast inh: -2.6%; MmCpn inh: 1.5%; TDP43 rescue: -16.1%; ClpP mod: 11.2µM*

How did CSc1ccc(CNCCCSc2ncccn2)cc1 do in these assays?
Abeta yeast res: inactive; FUS yeast rescue: inactive; aSyn yeast inh: -1.0%; MmCpn inh: -0.4%; TDP43 rescue: -11.5%; ClpP mod: 8.91µM*

How did CCOC(=O)CSc1nc2c(sc3ccccc32)c(=O)n1CCO do in these assays?
Abeta yeast res: inactive; FUS yeast rescue: inactive; TDP43 rescue: 13.2%; ClpP mod: -3.2%

How did O=C(CSc1nnc(-c2ccccc2)c(-c2ccccc2)n1)N1CCOCC1 do in these assays?
Abeta yeast res: inactive; FUS yeast rescue: inactive; aSyn yeast inh: -6.5%; MmCpn inh: -0.7%; TDP43 rescue: -18.6%; ClpP mod: 1.4%

How did COCCn1cc(C(=O)NCCCOC(C)C)c2c3ccccc3n(C)c2c1=O do in these assays?
Abeta yeast res: inactive; FUS yeast rescue: inactive; aSyn yeast inh: -7.9%; MmCpn inh: -0.4%; TDP43 rescue: -6.4%; ClpP mod: 31.6µM*

How did CC(=O)n1c(=O)c2ccccc2c(=O)n1-c1ccccc1 do in these assays?
Abeta yeast res: inactive; FUS yeast rescue: inactive; aSyn yeast inh: -17.4%; MmCpn inh: -2.4%; TDP43 rescue: 3.16µM*; ClpP mod: 1.0%

What do the screens show for `S=C(NCc1ccccc1)NCc1cccc(Cl)c1`?
Abeta yeast res: 14.1µM*; FUS yeast rescue: inactive; aSyn yeast inh: 2.6%; MmCpn inh: 3.9%; TDP43 rescue: 29.2%; ClpP mod: 0.1%

Results for CCN(CC)c1ccc(C2C(C(=O)OCCOC)=C(C)NC3=C2C(=O)CC(C)(C)C3)cc1 (stereo not drawn) ?
Abeta yeast res: inactive; FUS yeast rescue: inactive; aSyn yeast inh: -1.9%; MmCpn inh: -1.2%; TDP43 rescue: -0.5%; ClpP mod: 28.2µM*

How did O=S(=O)(CC1NCCc2ccccc21)NCc1ccccc1 (stereo not drawn) do in these assays?
FUS yeast rescue: inactive

Results for CCCCOC(=O)Nc1cccc(C(C)=O)c1 ?
Abeta yeast res: inactive; FUS yeast rescue: inactive; aSyn yeast inh: -0.3%; MmCpn inh: 1.3%; TDP43 rescue: 11.2µM*; ClpP mod: -13.4%

What do the screens show for `CCOC(=O)C1CCN(C(c2cccc(F)c2)c2c(O)cc(C)n(CCOC)c2=O)CC1` (stereo not drawn)?
Abeta yeast res: inactive; FUS yeast rescue: inactive; TDP43 rescue: -2.6%; ClpP mod: 2.1%

What do the screens show for `O=S(=O)(NCCc1csc(-c2ccccc2)n1)c1ccc2c(c1)OCCO2`?
Abeta yeast res: inactive; FUS yeast rescue: inactive; aSyn yeast inh: 8.7%; MmCpn inh: -6.1%; TDP43 rescue: 20µM*; ClpP mod: -3.7%
